Test [1] is described as follows: compound effects on lung adenocarcinoma cell viability – A549, calcein-AM fluorescence, 48 h, basal, profiling panel (AID 1162). Further: test concentration not given here. The conditions noted are these: higher = more signal.
Test [2] can be described thus: compound effects on differentiated 3T3-L1 adipocyte viability – cell-based, 3T3-L1 adipocytes, calcein-AM fluorescence, 48 h, basal, profiling panel (AID 1163). Further: test concentration not given here. The conditions noted are these: 3T3-L1 adipocytes viability, higher = more signal.
Test [3] is described as follows: compound effects on hepatocellular carcinoma cell viability – HepG2, calcein-AM fluorescence, 48 h, basal, profiling panel (AID 1164). Further: test concentration not given here. To be noted: higher = more signal.
A short description of test [4]: compound effects on multiple myeloma cell viability – MM1S, calcein-AM fluorescence, 48 h, basal, profiling panel (AID 1165).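 Further: viability of MM1S multiple myeloma cells under basal unstimulated conditions; test concentration not given here.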 To be noted: higher = more signal.
A short description of test [5]: calcein-AM signal in unstimulated myeloma cells – cell-based, calcein-AM fluorescence, 48 h, PK04 Diversity Set, profiling panel (AID 1166).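 Further: cells grown under basal conditions without added stimulus; test concentration not given here.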 To be noted: RPMI8226 myeloma viability, higher = more signal.
A short description of test [6]: JC-1 mitochondrial signal, unstimulated HepG2 cells – cell-based, JC-1 fluorescence, 24 h, 100 nL compound, profiling panel (AID 1167). Further: test concentration not given here. The conditions noted are these: HepG2 mitochondrial potential, higher = more signal.
The nature of test [7]: JC-1 mitochondrial signal, unstimulated adipocytes – cell-based, JC-1 fluorescence, 3T3-L1 adipocytes, 24 h, 100 nL compound, profiling panel (AID 1168). Further: test concentration not given here. The conditions noted are these: JC-1 mitochondrial fluorescence, higher = more signal, called active from +8 up or from −8 down.
Test [8] in a line: JC-1 mitochondrial signal, unstimulated myeloma cells – cell-based, JC-1 fluorescence, RPMI8226, 24 h, 100 nL compound, profiling panel (AID 1169). Further: test concentration not given here. The conditions noted are these: JC-1 mitochondrial potential fluorescence, higher = more signal.
Test [9] can be described thus: JC-1 mitochondrial signal, unstimulated MM1S myeloma – cell-based, JC-1 fluorescence, 24 h, 100 nL compound, profiling panel (AID 1170). Further: test concentration not given here. To be noted: MM1S mitochondrial potential, higher = more signal.
A short description of test [10]: resazurin metabolic signal in A549 cells – cell-based, resazurin fluorescence, 24 h, PK04 Diversity Set, profiling panel (AID 1171). Further: test concentration not given here. The conditions noted are these: A549 viability, higher = more signal, called active from +8 up or from −8 down. Background: The colour change of resazurin is a common sign of viable cells or microbes.
The nature of test [11]: resazurin metabolic signal in HepG2 cells – cell-based, resazurin fluorescence, 24 h, PK04 Diversity Set, profiling panel (AID 1172). Further: test concentration not given here. To be noted: HepG2 viability, higher = more signal.
Test [12] is described as follows: budding yeast growth changes without added modifier – OD600, strain BY4716, 24 h, basal condition, primary screen (AID 1173). To be noted: S. cerevisiae BY4716 growth, OD600, 24 h; higher = more signal, called active from +8 up or from −8 down.
Test [13] is described as follows: viability profiling in MM1S myeloma cells – cell-based, resazurin fluorescence, basal, 24 h, PK04 Diversity Set, profiling panel (AID 1174). Further: test concentration not given here. To be noted: higher = more signal, called active from +8 up or from −8 down.
For test [14], the target named is Dihydroorotate dehydrogenase (quinone), mitochondrial (Plasmodium falciparum (isolate 3D7)) (UniProt Q08210). In words: inhibition of P. falciparum DHODH – biochemical, C-terminal His tag, absorbance 600 nm, primary screen (AID 1175).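 Further: recombinant parasite enzyme with a five histidine tag at its C terminus; test concentration not given here.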 The conditions noted are these: PfDHODH enzyme, DCIP absorbance 600 nm; higher = more signal, called active from +8 up or from −8 down.
Chain of Dihydroorotate dehydrogenase (quinone), mitochondrial (Plasmodium falciparum (isolate 3D7)) (Q08210 whole entry, looked up): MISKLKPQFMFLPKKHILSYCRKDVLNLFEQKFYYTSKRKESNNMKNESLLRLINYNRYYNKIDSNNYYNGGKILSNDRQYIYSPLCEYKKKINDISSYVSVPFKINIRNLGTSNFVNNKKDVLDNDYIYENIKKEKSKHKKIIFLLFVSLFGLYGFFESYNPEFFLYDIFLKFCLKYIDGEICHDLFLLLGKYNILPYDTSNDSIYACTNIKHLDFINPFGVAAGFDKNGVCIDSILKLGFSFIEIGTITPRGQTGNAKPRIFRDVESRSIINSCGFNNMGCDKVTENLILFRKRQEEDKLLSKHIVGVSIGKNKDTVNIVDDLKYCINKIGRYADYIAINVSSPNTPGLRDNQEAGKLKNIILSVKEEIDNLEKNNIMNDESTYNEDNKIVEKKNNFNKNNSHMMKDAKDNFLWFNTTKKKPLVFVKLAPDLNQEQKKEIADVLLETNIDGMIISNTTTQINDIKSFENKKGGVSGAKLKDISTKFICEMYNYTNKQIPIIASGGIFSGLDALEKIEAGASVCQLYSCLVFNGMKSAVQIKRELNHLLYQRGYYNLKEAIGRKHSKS

The nature of test [15]: inhibition of PAO1 biofilm formation – strain PAO1, LB-PBS medium, absorbance 600 nm, primary screen (AID 1176). Further: test concentration not given here. To be noted: P. aeruginosa PAO1 growth/biofilm, A600, 12 h; higher = more signal.
Test [16] is described as follows: growth modulation of vineyard yeast isolate – strain RM11-1a, OD600, basal, 24 h, primary screen (AID 1177).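 Further: cultures grown under basal conditions with no added stressor; test concentration not given here.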 The conditions noted are these: S. cerevisiae RM11-1a growth, OD600, 24 h; higher = more signal, called active from +8 up or from −8 down.
Test [17] can be described thus: growth of efflux-deficient E. coli DRC39 – strain DRC39, OD650, 24 h, E. coli filamentation inducers, primary screen (AID 1178).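 Further: growth measured as culture turbidity by optical density at 650 nm; test concentration not given here.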 The conditions noted are these: E. coli DRC39 acrAB, higher = more signal, called active from +8 up or from −8 down.
A short description of test [18]: growth of efflux-deficient E. coli DRC39 – strain DRC39, OD650, 48 h, E. coli filamentation inducers, primary screen (AID 1179).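 Further: screen aims at cell division blockers that make cells filament.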 To be noted: E. coli DRC39 delta-acrAB growth, higher = more signal, called active from +8 up or from −8 down.
Test [19] is described as follows: viability profiling in RPMI8226 myeloma cells – cell-based, resazurin fluorescence, basal, 24 h, PK04 Diversity Set, profiling panel (AID 1180).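 Further: RPMI8826 multiple myeloma cell line at 5000 cells per well; test concentration not given here.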 To be noted: higher = more signal.
Test [20] concerns the target E3 ubiquitin-protein ligase XIAP (Homo sapiens) (UniProt P98170). Kind of test: small molecules binding XIAP protein – biophysical, small-molecule microarray, fluorescence 635 nm, primary screen (AID 1181).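 Further: score merges 667 nm emission and signal to noise over triplicate slides.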 The conditions noted are these: higher = more signal.

Each structure is given as a SMILES string. Active and inactive are the calls of the source. Unless noted, how the calls were made is not given here.

Chain of E3 ubiquitin-protein ligase XIAP (Homo sapiens) (P98170 whole entry, looked up): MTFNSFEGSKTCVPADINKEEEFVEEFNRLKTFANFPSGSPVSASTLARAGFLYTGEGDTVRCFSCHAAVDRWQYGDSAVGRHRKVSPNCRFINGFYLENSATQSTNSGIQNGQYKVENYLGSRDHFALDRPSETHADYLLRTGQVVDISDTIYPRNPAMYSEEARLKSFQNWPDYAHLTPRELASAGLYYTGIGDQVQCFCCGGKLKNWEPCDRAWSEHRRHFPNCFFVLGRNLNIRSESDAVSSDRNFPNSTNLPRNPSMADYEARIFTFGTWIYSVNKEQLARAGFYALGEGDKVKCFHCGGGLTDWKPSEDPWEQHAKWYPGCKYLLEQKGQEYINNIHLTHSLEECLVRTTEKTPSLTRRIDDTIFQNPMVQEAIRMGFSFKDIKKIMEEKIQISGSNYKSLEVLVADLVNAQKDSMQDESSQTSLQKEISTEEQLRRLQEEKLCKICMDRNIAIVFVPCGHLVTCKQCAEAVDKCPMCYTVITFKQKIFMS

`O=C1C2C=CC(C(O)c3cccc(O)c3)N(Nc3ccccc3)C2C(=O)N1c1ccccc1` (stereo not given): the z-score in test [1] is -0.671; in test [2] it was -0.096; in test [3], -1.22; in test [4], -0.109; in test [5], -0.444; in test [6], -2.04. The z-score in test [7] was 0.166 (inactive); in [8], -0.0193; in test [9], -1.37; in test [10] it was -0.224 (inactive); in test [11], -0.491; in test [12], -0.774 (inactive). Besides, the z-score in test [13] was -1.05 (inactive); in [15] it was 0.67 (inactive); in [16], 0.196 (inactive); in test [17], -0.0671 (inactive); in test [18], 0.0995 (inactive); in test [19], -0.985. For the same compound, the composite z-score in test [14] is -0.791 (inactive); in test [20] it was -0.0806.

For the compound `C=CCC(OC(C)=O)[C@@H]1[C@@H](N(Cc2ccc(-c3ccccc3)cc2)C(=O)Cc2ccc(F)cc2)c2cc(OCCCO)ccc2N1C(=O)Cc1ccc2ccccc2c1` (stereo not given in full), the z-score is 0.234 in test [1]; -0.246 in [2]; 0.646 in test [3]; -0.177 in test [4]; 0.0473 in test [5]; 2.19 in test [6]. For the same compound, the z-score in [7] was -0.321 (inactive); in [8], -0.909; in test [9], 0.89; in [10], 1.05 (inactive); in [11], 0.487; in test [12], -0.0838 (inactive). For the same compound, the z-score is 0.821 (inactive) in [13]; 0.113 (inactive) in test [15]; -0.177 (inactive) in test [16]; 0.531 (inactive) in test [17]; 0.575 (inactive) in test [18]; 0.486 in test [19]. For the same compound, the composite z-score is 0.252 (inactive) in test [14] and -0.455 in test [20].

In the case of `COCCOC(=O)N1C(=O)[C@@]2(c3cc(C#Cc4ccc(OC)cc4)ccc31)[C@H](C(=O)NC[C@H](O)c1ccccc1)[C@H]1C(=O)O[C@H](c3ccccc3)[C@H](c3ccccc3)N1[C@@H]2c1ccc(OCCO)cc1`, the z-score was -0.953 in test [1]; 0.55 in test [2]; -1.1 in [3]; -0.915 in test [4]; -1.47 in test [5]; -1.97 in [6]. In addition, the z-score was 2.35 (inactive) in test [7]; -0.66 in [8]; -1.78 in test [9]; 1.32 (inactive) in test [10]; 1.21 in test [11]; 1.95 (inactive) in test [12]. The z-score in [13] was 0.0406 (inactive); in [15], 1.93 (inactive); in test [16], 2.67 (inactive); in test [17], 0.14 (inactive); in test [18] it was -0.35 (inactive); in test [19], -0.285. Also, the composite z-score in [14] was 1.86 (inactive); in test [20] it was -0.0883.

As to `CC(C)c1ccc(NN2C(C(O)Cc3ccccc3)C=CC3C(=O)N(c4ccccc4)C(=O)C32)cc1` (stereo not given), the z-score is -0.989 in test [1]; -0.482 in test [2]; 0.526 in test [3]; -1.06 in test [4]; -0.434 in test [5]; -2 in [6]. Moreover, the z-score in test [7] was -0.864 (inactive); in [8], 0.411; in test [9], 1.51; in test [10] it was -0.63 (inactive); in test [11] it was -1.93; in test [12] it was -1.02 (inactive). In addition, the z-score in test [13] is -1 (inactive); in test [15], 0.683 (inactive); in test [16], 0.269 (inactive); in [17] it was -1.12 (inactive); in [18], -1.07 (inactive); in test [19], -0.807. For the same compound, the composite z-score in test [14] is -0.335 (inactive); in [20] it was 0.0989.

`COC(=O)[C@@]1(Cc2ccc(OC)cc2)[C@H]2c3cc(C(=O)N4CCCC4)n(Cc4cc(C)n(C)n4)c3C[C@H]2CN1C(=O)c1ccccc1`: the z-score in test [1] is -0.0671; in test [2], -0.471; in test [3], 0.851; in test [4] it was 0.559; in test [5] it was 0.192; in [6] it was 3.05. Besides, the z-score in test [7] was 0.00691 (inactive); in test [8], -0.475; in test [9], -1.37; in [10] it was 0.0924 (inactive); in test [11], -0.646; in test [12], 1.1 (inactive). Besides, the z-score in [13] is -2.09 (inactive); in test [15], -0.222 (inactive); in test [16], 0.472 (inactive); in test [17] it was -0.145 (inactive); in test [18], 0.342 (inactive); in [19], -2.11. Besides, the composite z-score is -0.77 (inactive) in [14] and -0.02 in test [20].

(Values after PubChem BioAssay.)
